Pf Dd2 inh: P. falciparum Dd2 growth inhibitors, primary screen, SYBR Green fluorescence, single dose replicates | 72 h; active compounds read low | activity change, % at 10 µM | actives 2.3% (n = 94,000) | AID 1159554, 2015; in the data active means activity change below about -80%
C diff HTS: C. difficile growth inhibitors, primary screen, HTS; actives 0.25% (n = 86,000); Clostridium difficile clinical isolate growth, OD600, 24 h; active compounds read low; growth activity, negative = inhibition, % at 16 µg/mL (by protocol);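 active means mean growth activity at or below -80% and every replicate also at or below -80%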
Large screens that a line does not name were inactive. In the library only some 2.3% were active in any assay of this set; here they are far more common.

COc1ccc2c3c(n(C)c2c1)[C@H](CO)N(Cc1ccccc1OC)CC31CN(CC2CC2)C1	none
C[C@H](CO)N1C[C@H](C)[C@@H](CN(C)S(=O)(=O)c2ccccc2)OCc2ccccc2-c2c(n(C)c3ccccc23)C1=O	none (no result: C diff HTS)
COc1ccc2c3c(n(C)c2c1)[C@@H](CO)N(Cc1ccc(F)cc1)CC31CCN(CC2CCOCC2)CC1	none
COc1ccc2c3c(n(C)c2c1)[C@H](CO)N(Cc1ccccc1OC)CC31CN(CC2CCOCC2)C1	Pf Dd2 inh -88.5
Cc1noc(C)c1NC(=O)N(C)C[C@@H]1Oc2ccc(NC(=O)Nc3cccc4ccccc34)cc2CC(=O)N([C@H](C)CO)C[C@H]1C	none
COc1ccc(S(=O)(=O)N(C)C[C@@H]2OCc3ccccc3-c3c(n(C)c4ccccc34)C(=O)N([C@H](C)CO)C[C@@H]2C)cc1	Pf Dd2 inh -83.3 (no result: C diff HTS)
C[C@@H]1CN([C@H](C)CO)C(=O)c2c(c3ccccc3n2C)-c2ccccc2CO[C@@H]1CN(C)S(=O)(=O)c1ccccc1F	none
C[C@H]1CN([C@@H](C)CO)C(=O)Cc2cc(NC(=O)Nc3ccc4c(c3)OCO4)ccc2O[C@@H]1CN(C)Cc1ccc(Oc2ccccc2)cc1	none
CN(C)CC(=O)N[C@@H]1CC[C@@H](CCNC(=O)Nc2ccc(C(F)(F)F)cc2)O[C@H]1CO	C diff HTS -89.1
COc1ccc(S(=O)(=O)N(C)C[C@@H]2OCCCC[C@@H](C)Oc3ccc(NC(=O)c4ccccc4)cc3C(=O)N([C@@H](C)CO)C[C@@H]2C)cc1	none
C[C@H](CO)N1C[C@H](C)[C@@H](CN(C)C(=O)Nc2cccc3ccccc23)OCCCC[C@H](C)Oc2ccc(NS(=O)(=O)c3ccccc3)cc2C1=O	none (no result: C diff HTS)
COc1ccc2c3c([nH]c2c1)[C@@H](CO)N(C(=O)Cc1ccccc1)CC31CCN(C(=O)Cc2ccccc2)CC1	Pf Dd2 inh -87.0
COc1ccc2c3c([nH]c2c1)[C@@H](CO)N(Cc1ccc(Cl)cc1)CC31CCN(Cc2nccs2)CC1	Pf Dd2 inh -88.0
C[C@@H]1CN([C@@H](C)CO)C(=O)c2cc(NC(=O)CCC(F)(F)F)ccc2O[C@@H](C)CCCCO[C@H]1CN(C)C(=O)Cc1ccccc1	none (no result: C diff HTS)
C[C@H]1CCCCO[C@@H](CN(C)Cc2ccc3c(c2)OCO3)[C@@H](C)CN([C@@H](C)CO)C(=O)c2cc(NC(=O)CCC(F)(F)F)ccc2O1	none
C[C@@H]1CCCCO[C@@H](CN(C)C(=O)Cc2ccccc2)[C@H](C)CN([C@@H](C)CO)C(=O)c2cc(NC(=O)Nc3cccc4ccccc34)ccc2O1	none
COCCNC(=O)C[C@@H]1C[C@H]2c3cc(NC(=O)c4cccnc4)ccc3O[C@H]2[C@H](CO)O1	none
C[C@H]1CN([C@@H](C)CO)C(=O)c2cc(C#CC3CCCCC3)cnc2O[C@@H]1CN(C)C(=O)c1ccncc1	none
CCCN(C)C[C@H]1OCCCC[C@H](C)Oc2ccc(NS(=O)(=O)c3cccs3)cc2C(=O)N([C@@H](C)CO)C[C@H]1C	none
O=C(c1ccccn1)N1C[C@H]2[C@@H](c3ccccc31)[C@@H](CO)N2C(=O)C1CCCC1	none
CCCNC(=O)N1CC2(C1)CN(S(C)(=O)=O)[C@@H](CO)c1c2c2ccc(OC)cc2n1C	none
O=C(NCC[C@H]1CC[C@@H](NS(=O)(=O)c2ccccc2)[C@@H](CO)O1)c1cc(Cl)cc(Cl)c1	none (no result: C diff HTS)
C[C@@H]1CCCCO[C@H](CN(C)C(=O)Cc2ccccc2)[C@@H](C)CN([C@@H](C)CO)C(=O)c2cc(NC(=O)Nc3ccc(C(F)(F)F)cc3)ccc2O1	Pf Dd2 inh -87.0
CO[C@H]1CN(C)C(=O)c2cc(NC(=O)Nc3cccc(Cl)c3)ccc2OC[C@@H](C)NC[C@@H]1C	none (no result: C diff HTS)
COCC(=O)N(C)C[C@@H]1Oc2cc(C#C[C@@H](C)O)ccc2S(=O)(=O)N([C@H](C)CO)C[C@H]1C	none (no result: Pf Dd2 inh)
Cc1noc(C)c1NC(=O)Nc1ccc2c(c1)C(=O)N([C@@H](C)CO)C[C@H](C)[C@H](CN(C)Cc1ccc(Cl)c(Cl)c1)O2	none
CCCC#Cc1ccc([C@H]2[C@H]3CN(S(=O)(=O)Cc4ccccc4)CCCCN3[C@H]2CO)cc1	none
CCCN(C)C[C@H]1Oc2cc(-c3ccc(C#N)cc3)ccc2S(=O)(=O)N([C@@H](C)CO)C[C@H]1C	none
O=C(Cc1ccccc1)N1CC(=O)N2[C@H](CO)[C@H](c3ccc(C#CCc4ccccc4)cc3)[C@H]2C1	Pf Dd2 inh -89
C[C@H]1CN([C@@H](C)CO)S(=O)(=O)c2ccc(C#Cc3ccncc3)cc2O[C@@H]1CN(C)S(=O)(=O)c1ccc(F)cc1	Pf Dd2 inh -88.0
C[C@@H]1CN([C@@H](C)CO)C(=O)c2cccc(NC(=O)Nc3ccc4c(c3)OCO4)c2O[C@H]1CN(C)Cc1ccc(C(=O)Nc2ccccc2N)cc1	Pf Dd2 inh -84.8 (no result: C diff HTS)
COc1ccc(NC(=O)N(C)C[C@H]2Oc3c(NC(=O)Nc4ccc(C(F)(F)F)cc4)cccc3C(=O)N([C@H](C)CO)C[C@H]2C)cc1	none
COc1cccc(C#Cc2ccc([C@@H]3[C@@H](CO)N(C(=O)C4CCCCC4)[C@H]3C#N)cc2)c1	none
CO[C@@H]1CN(C)C(=O)c2cc(NC(=O)NC(C)C)ccc2OC[C@@H](C)N(Cc2ccc(-c3ccccn3)cc2)C[C@H]1C	none (no result: C diff HTS)
C[C@@H]1CN([C@@H](C)CO)C(=O)c2cccc(NC(=O)Nc3ccc4c(c3)OCO4)c2O[C@@H]1CN(C)Cc1ccc(C(=O)O)cc1	none
COc1ccc2c3c([nH]c2c1)[C@@H](CO)N(Cc1ccc(Cl)cc1)CC31CCN(Cc2ccccc2)CC1	none
C[C@@H]1CCCCO[C@@H](CN(C)C(=O)Nc2cccc3ccccc23)[C@@H](C)CN([C@H](C)CO)C(=O)c2cc(NC(=O)c3ccccc3)ccc2O1	none
C[C@H]1CN([C@@H](C)CO)C(=O)c2c(c3ccccc3n2C)-c2ccccc2CO[C@H]1CN(C)S(=O)(=O)c1cccs1	none
CCC(=O)N1CC2(CN(C(=O)Nc3ccc(F)cc3)C2)c2c([nH]c3cc(OC)ccc23)[C@@H]1CO	Pf Dd2 inh -83.7
C[C@H]1CCCCO[C@H](CN(C)S(=O)(=O)c2ccccc2)[C@@H](C)CN([C@@H](C)CO)C(=O)c2cc(NC(=O)C3CCCCC3)ccc2O1	Pf Dd2 inh -84.3
C[C@@H]1CCCCO[C@H](CN(C)C(=O)Nc2ccc(C(F)(F)F)cc2)[C@@H](C)CN([C@@H](C)CO)C(=O)c2cc(NC(=O)C3CCCCC3)ccc2O1	Pf Dd2 inh -84.8
O=C(c1cccc(F)c1)N1CC[C@@H]2[C@H](CO)Nc3ccc(C#Cc4ccc(F)cc4)cc3[C@@H]21	none
N#C[C@H]1[C@@H](c2ccccc2-c2cccc(F)c2)[C@@H](CO)N1C(=O)C1CCCCC1	none
C[C@@H]1CN([C@H](C)CO)C(=O)c2cc(NC(=O)CCCN(C)C)ccc2O[C@@H](C)CCCCO[C@H]1CN(C)C(=O)CCCN(C)C	none
C[C@@H]1CCCCO[C@H](CN(C)C(=O)Nc2ccc(C(F)(F)F)cc2)[C@@H](C)CN([C@H](C)CO)C(=O)c2cc(NC(=O)C3CCCCC3)ccc2O1	Pf Dd2 inh -83.7
Cc1ccccc1S(=O)(=O)N1CCCCN2[C@@H](CO)[C@@H](c3ccc(-c4ccccc4)cc3)[C@@H]2C1	none
C[C@H](CO)N1C[C@H](C)[C@H](CN(C)C(=O)Nc2ccc3c(c2)OCO3)OCCCC[C@H](C)Oc2ccc(NC(=O)C3CCCCC3)cc2C1=O	none
